Hit rate of the full screen: of about 5,500 compounds, about 2,000 (36%) were called active. Roughly 18% stayed inconclusive and do not appear here. Rule as the data show it: active = normalized growth mostly below about 0.91 (no sharp cut-off); inconclusive = no clear call, values can overlap the other calls; inactive = mostly above about 0.92. The list shows a part of the results.
Test: chemical genetic growth profiling, strain panel (AID 1159580);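 also: tested at 20 µM; growth read once vehicle control cultures reached saturation at 30 °C; 1 = growth at the plate median or of vehicle wells; lower values mean less growth of the strain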
Details: growth OD

Measured: normalized growth

N#CC(O[C@@H]1O[C@H](CO[C@@H]2O[C@H](CO)[C@@H](O)[C@H](O)[C@H]2O)[C@@H](O)[C@H](O)[C@H]1O)c1ccccc1 (some centres not stated)
inactive: S. cerevisiae deletion strains, locus YJR043C, strain POL32, active compounds read low 1.01 | S. cerevisiae deletion strains, locus YJR066W, strain TOR1, active compounds read low 0.921 | S. cerevisiae deletion strains, locus YJR075W, strain HOC1, active compounds read low 0.999 | S. cerevisiae deletion strains, locus YKL009W, strain mrt4, active compounds read low 0.99 | S. cerevisiae deletion strains, locus YKL068W, active compounds read low 0.991 | S. cerevisiae deletion strains, locus YKL085W, strain MDH1 (second series), active compounds read low 0.987 | S. cerevisiae deletion strains, locus YKL085W, strain MDH1, active compounds read low 0.987 | S. cerevisiae deletion strains, locus YKL160W, strain elf1, active compounds read low 0.983 | S. cerevisiae deletion strains, locus YKR001C, strain vps1, active compounds read low 0.988 | S. cerevisiae deletion strains, locus YKR026C, strain gcn3, active compounds read low 0.977 | S. cerevisiae deletion strains, locus YKR091W, strain srl3, active compounds read low 0.979 | S. cerevisiae deletion strains, locus YLL001W, strain dnm1, active compounds read low 0.984 | S. cerevisiae deletion strains, locus YLL026W, active compounds read low 0.981 | S. cerevisiae deletion strains, locus YLL041C, strain sdh2, active compounds read low 0.991 | S. cerevisiae deletion strains, locus YLR027C, strain aat2, active compounds read low 0.987 | S. cerevisiae deletion strains, locus YLR039C, strain RIC1, active compounds read low 1.01 | S. cerevisiae deletion strains, locus YLR058C, strain SHM2, active compounds read low 1.01 | S. cerevisiae deletion strains, locus YLR102C, strain apc9, active compounds read low 0.983 | S. cerevisiae deletion strains, locus YLR113W, strain HOG1, active compounds read low 1.03 | S. cerevisiae deletion strains, locus YLR221C, strain rsa3, active compounds read low 0.976 | S. cerevisiae deletion strains, locus YLR258W, strain gsy2, active compounds read low 0.982 | S. cerevisiae deletion strains, locus YLR262C, strain YPT6 (second series), active compounds read low 0.991 | S. cerevisiae deletion strains, locus YLR262C, strain YPT6, active compounds read low 1.04 | S. cerevisiae deletion strains, locus YLR268W, strain sec22, active compounds read low 0.972 | S. cerevisiae deletion strains, locus YLR320W, strain mms22, active compounds read low 0.968 | S. cerevisiae deletion strains, locus YLR330W, strain CHS5, active compounds read low 1.01 | S. cerevisiae deletion strains, locus YLR342W, strain FKS1 (second series), active compounds read low 1.03 | S. cerevisiae deletion strains, locus YLR342W, strain FKS1, active compounds read low 0.967 | S. cerevisiae deletion strains, locus YLR357W, strain rsc2, active compounds read low 0.948 | S. cerevisiae deletion strains, locus YLR370C, strain arc18, active compounds read low 0.991 | S. cerevisiae deletion strains, locus YLR371W, strain rom2, active compounds read low 1.01 | S. cerevisiae deletion strains, locus YLR384C, strain iki3, active compounds read low 0.96 | S. cerevisiae deletion strains, locus YLR418C, strain cdc73, active compounds read low 1.02 | S. cerevisiae deletion strains, locus YML016C, strain PPZ1, active compounds read low 0.986 | S. cerevisiae deletion strains, locus YML032C, strain rad52, active compounds read low 1.01 | S. cerevisiae deletion strains, locus YML120C, strain ndi1, active compounds read low 0.991 | S. cerevisiae deletion strains, locus YML124C, strain tub3, active compounds read low 0.999 | S. cerevisiae deletion strains, locus YMR058W, strain fet3, active compounds read low 0.989 | S. cerevisiae deletion strains, locus YMR078C, strain ctf18, active compounds read low 1 | S. cerevisiae deletion strains, locus YMR125W, strain sto1, active compounds read low 0.965 | S. cerevisiae deletion strains, locus YMR129W, active compounds read low 0.985 | S. cerevisiae deletion strains, locus YMR205C, strain PFK2, active compounds read low 0.985 | S. cerevisiae deletion strains, locus YMR223W, strain ubp8, active compounds read low 1.01 | S. cerevisiae deletion strains, locus YMR231W, strain pep5, active compounds read low 0.964 | S. cerevisiae deletion strains, locus YMR307W, strain GAS1, active compounds read low 1.01 | S. cerevisiae deletion strains, locus YNL067W, strain RPL9B, active compounds read low 1.03 | S. cerevisiae deletion strains, locus YNL071W, strain lat1, active compounds read low 0.98 | S. cerevisiae deletion strains, locus YNL183C, strain NPR1, active compounds read low 0.976 | S. cerevisiae deletion strains, locus YNL209W, strain ssb2, active compounds read low 0.984 | S. cerevisiae deletion strains, locus YNL233W, strain BNI4, active compounds read low 1.04 | S. cerevisiae deletion strains, locus YNL248C, strain rpa49, active compounds read low 0.983 | S. cerevisiae deletion strains, locus YNL250W, strain rad50, active compounds read low 0.969 | S. cerevisiae deletion strains, locus YNL271C, strain bni1, active compounds read low 0.986 | S. cerevisiae deletion strains, locus YNL298W, strain CLA4, active compounds read low 0.996 | S. cerevisiae deletion strains, locus YNL307C, strain MCK1, active compounds read low 0.991 | S. cerevisiae deletion strains, locus YNL322C, strain KRE1 (second series), active compounds read low 0.977 | S. cerevisiae deletion strains, locus YNR049C, strain mso1, active compounds read low 0.984 | S. cerevisiae deletion strains, locus YNR052C, strain pop2, active compounds read low 0.989 | S. cerevisiae deletion strains, locus YOL006C, strain TOP1, active compounds read low 1.05 | S. cerevisiae deletion strains, locus YOL012C, strain htz1 1.19 | S. cerevisiae deletion strains, locus YOL147C, strain pex11, active compounds read low 0.989 | S. cerevisiae deletion strains, locus YOR001W, strain rrp6, active compounds read low 0.946 | S. cerevisiae deletion strains, locus YOR061W, strain CKA2, active compounds read low 0.993 | S. cerevisiae deletion strains, locus YOR069W, strain VPS5, active compounds read low 0.993 | S. cerevisiae deletion strains, locus YOR070C, strain gyp1, active compounds read low 0.967 | S. cerevisiae deletion strains, locus YOR080W, strain dia2, active compounds read low 0.966 | S. cerevisiae deletion strains, locus YOR083W, strain WHI5, active compounds read low 0.976 | S. cerevisiae deletion strains, locus YOR106W, strain vam3, active compounds read low 0.989 | S. cerevisiae deletion strains, locus YOR136W, strain idh2, active compounds read low 0.994 | S. cerevisiae deletion strains, locus YOR144C, strain elg1, active compounds read low 0.99 | S. cerevisiae deletion strains, locus YOR184W, strain ser1, active compounds read low 1.04 | S. cerevisiae deletion strains, locus YOR231W, strain MKK1, active compounds read low 0.974 | S. cerevisiae deletion strains, locus YOR265W, strain rbl2, active compounds read low 0.981 | S. cerevisiae deletion strains, locus YOR270C, strain vph1, active compounds read low 0.98 | S. cerevisiae deletion strains, locus YOR290C, strain snf2, active compounds read low 0.988 | S. cerevisiae deletion strains, locus YOR316C, strain cot1, active compounds read low 0.985 | S. cerevisiae deletion strains, locus YPL051W, strain arl3, active compounds read low 0.98 | S. cerevisiae deletion strains, locus YPL078C, strain atp4, active compounds read low 0.984 | S. cerevisiae deletion strains, locus YPL106C, strain sse1, active compounds read low 0.972 | S. cerevisiae deletion strains, locus YPL240C, strain hsp82, active compounds read low 0.985 | S. cerevisiae deletion strains, locus YPL256C, strain CLN2, active compounds read low 0.969 | S. cerevisiae deletion strains, locus YPR119W, strain clb2, active compounds read low 1.01 | S. cerevisiae deletion strains, locus YPR141C, strain kar3, active compounds read low 0.981 | S. cerevisiae deletion strains, locus YPR163C, strain tif3, active compounds read low 0.992 | S. cerevisiae deletion strains, locus YPR167C, strain met16, active compounds read low 0.973 | S. cerevisiae deletion strains, strain wtn01, active compounds read low 0.984 | S. cerevisiae strains, strain wild type, active compounds read low 1.02
